Screening results: PubChem, National Center for Advancing Translational Sciences (NCATS)
Shown are actives, neighbours in structure and some others; about 6.9% of the full set was active somewhere.
IL-1B inflam inh – inflammasome signaling inhibition, IL-1 beta readout; activity change, % at 57.5 µM; THP-1 LPS/ATP IL-1B secretion, AlphaLISA, 16 h; active compounds read low; hit rate 4.7% among 360,000; AID 743279; in the data active means activity change below about -50%; inconclusive means mostly about -30% to -49%; further: on the % scale 0 is the no-effect control and ±100 the full control effect
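THP-1 cells pretreated 1 hr with compounds (up to 57.5 uM final), then stimulated with LPS (250 ng/mL final) plus ATP (1.25 mM final); secreted IL-1B measured by AlphaLISA after 16 hr, decreased signal indicating inhibition.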
SW480 rereplic – inducers of DNA re-replication in SW480 colon cancer cells. hit rate 1.8% among 340,000. SW480 DNA re-replication, Hoechst DNA content imaging, 48 h. Potency, µM (doses to about 46.1 µM), without a hit: at the top dose re-replication activation, usual class: activators; further: potency means the concentration at half of the fitted maximal effect; % of control where 0% means no effect; nearly all actives have a fitted effect of over 55% in size
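Image-based read-out: total Hoechst fluorescence of nuclei (405 nm excitation, 500-530 nm emission), with hits raising the fraction of high-intensity nuclei. SW480 colon cells incubated 48 hr with compounds at 37 C.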
Vif-A3F inh – Vif-A3F binding inhibition. HeLa A3F-eYFP + Vif (tagged APOBEC3F with the HIV-1 protein that degrades it), YFP fluorescence increase. Potency, µM (series often up to 46.1 µM), for inactives: top-dose activity, negative = active. hit rate 0.2% among 390,000. AID 602313; further: potency means the concentration at half of the fitted maximal effect; % of control where 0% means no effect; nearly all actives have a fitted effect of over 65% in size
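Fluorescence increase (Ex 488/Em 500-530) after overnight compound treatment at 37 deg C flags inhibition of Vif-driven A3F-eYFP loss in stable HeLa A3F-eYFP/Vif cells seeded overnight beforehand.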
Giardia kill – kills Giardia lamblia. hit rate 0.15% among 340,000. activity change, % at 7.66 µM, hits read low. Giardia lamblia trophozoite viability. AID 540267; in the data active means activity change below about -80%; inconclusive means between about -30% and that limit;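 further: parasites exposed to compound for two days anaerobically before the ATP read; on the % scale 0 is the no-effect control and ±100 the full control effect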
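Compounds were tested on trophozoites seeded at 100 cells/well and held 48 hrs at 37 deg C anaerobically. An ATP-based luminescent kit measured the remaining live cells.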
Vif-A3G inh – Vif-A3G binding inhibition; HeLa A3G-eYFP + Vif (tagged APOBEC3G with the HIV-1 protein that degrades it), YFP fluorescence, overnight; hit rate 0.076% among 410,000; Q9HC16; Potency, µM (highest dose often 46.1 µM), for the others: at the top dose activity, negative = active, actives largely listed as inhibitors; further: potency means the concentration at half of the fitted maximal effect; on the % scale 0 is the no-effect control and ±100 the full control effect; nearly all actives have a fitted effect of over 60% in size
Target sequence (Q9HC16 whole entry, looked up): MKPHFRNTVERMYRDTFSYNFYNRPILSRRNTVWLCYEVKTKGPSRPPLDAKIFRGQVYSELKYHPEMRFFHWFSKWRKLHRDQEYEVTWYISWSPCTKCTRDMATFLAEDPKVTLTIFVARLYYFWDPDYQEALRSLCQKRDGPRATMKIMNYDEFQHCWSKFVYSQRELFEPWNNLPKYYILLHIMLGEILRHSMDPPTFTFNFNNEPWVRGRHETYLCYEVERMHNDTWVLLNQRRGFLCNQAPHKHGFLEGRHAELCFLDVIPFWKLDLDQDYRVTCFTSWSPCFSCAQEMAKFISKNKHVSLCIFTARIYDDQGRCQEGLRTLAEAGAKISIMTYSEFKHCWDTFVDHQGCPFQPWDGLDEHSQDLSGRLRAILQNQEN
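Read-out is eYFP fluorescence (Ex 488/Em 500-530) from Vif-expressing HeLa A3G-eYFP cells; more signal means A3G escaped Vif-mediated degradation. Cells plated overnight, compound pinned in, incubated overnight at 37 deg C.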
MCF10A rerep – DNA re-replication induction in MCF 10a cells; Potency, µM (highest dose often 46.1 µM), for inactives: at the highest dose activity, positive = re-replication, actives largely listed as activators; MCF 10A DNA re-replication, Hoechst nuclear intensity, 48 h; hit rate 2.9% among 350,000; further: potency means the concentration at half of the fitted maximal effect; % of control where 0% means no effect; nearly all actives have a fitted effect of over 50% in size
* marks the source's active call; other numbers are inactive results; ? = inconclusive; . = not tested or not shown; [ ] = dose if it differs, or a comment. Unless noted, the call rests on the fitted dose curve; in most records, active means well fitted curve in the direction sought with a large enough effect; inconclusive means small, poorly fitted or top-dose-only effect, or another doubt; inactive means no such curve, though single readings can be large; an effect the other way counts as inactive or inconclusive.

SMILES	IL-1B inflam inh	SW480 rereplic	Vif-A3F inh	Giardia kill	Vif-A3G inh	MCF10A rerep
CN(C)CCC1c2ccc(Cl)cc2CCc2cccnc21 (configuration not stated) (tested in a mixture with another compound)	-75*	6%	-4%	24	3%	?
O=C(CC1Nc2ccccc2NC1=O)Nc1cc(Cl)cc(Cl)c1 (configuration not stated)	7	1.8µM*	-2%	-11	-1%	?
CN1CCN(C2=Cc3ccc(Cl)cc3Sc3ccc(F)cc32)CC1	-71*	4µM*	-8%	25	1%	?
CCCC(=O)OCC(=O)NCc1ccc(Cl)cc1	4	-3%	3%	-1	-1%	2%
CC(C)n1c(SCC(=O)NCc2ccco2)nc2c1c(=O)n(C)c(=O)n2C	42	-2%	-12%	21	0%	16µM*
Cc1ccc(C)c(NS(=O)(=O)c2ccc3c(c2)n(C)c(=O)n3C)c1	.	.	-9%	.	-2%	.
CCCn1nc(NC(=O)c2cccs2)c2cc3ccccc3nc21	-2	15µM*	-4%	-1	-1%	5.8µM*
Cc1ccc(-n2c(C)cc(C(=O)COC(=O)c3c(C)noc3C)c2C)cc1	-58*	16%	-8%	-13	1%	18%
O=C(Cn1c(=O)nc(-c2ccccc2)c2cc(Cl)ccc21)NCCCc1ccccc1	.	.	-21%	.	-3%	.
COCc1cc(C)n(CC(=O)Nc2ccc(NC(C)=O)cc2)c(=O)c1C#N	.	.	3%	.	2%	.
Cc1cc(CN(C)C(=O)c2ccc3nc(Cc4ccccc4F)oc3c2)on1	-81*	5%	1%	4	3%	13%
COc1ccc(C(=O)Nc2ccncc2)c(OC)c1	-15	9%	-13%	-19	-2%	8%
COC(=O)C1=C[C@@H](C(=O)OC)C2C3=C(C(=O)[C@]2(C)NC(=O)c2ccccc2)[C@H](C)n2c(=O)n(-c4ccccc4)c(=O)n2[C@@H]3C1 (some centres not stated)	.	.	.	14	3%	.
Cc1ccc2c(CNC3CCC(C)CC3)c(C(=O)O)n(Cc3cccc(F)c3)c2c1 (configuration not stated)	.	.	1%	.	1%	.
COC(=O)c1c(NC(=O)CS(=O)(=O)c2ccc(C)cc2)sc2c1CCCC2	.	.	2%	.	5%	.
Cc1ccc(-n2c3c(c(=O)[nH]c2=O)C(NC(=O)C(C)(C)C)(C(F)(F)F)C(=O)N3)cc1 (configuration not stated)	.	.	-3%	.	2%	.
O=[N+]([O-])c1ccc(O)c(/C=N/Nc2nn[nH]n2)c1	27	-11%	11%	1	3%	?
CC1(C)CC[C@]2(C(=O)n3ccnc3)CC[C@]3(C)[C@H](C(=O)C=C4[C@@]5(C)C=C(C#N)C(=O)C(C)(C)[C@@H]5CC[C@]43C)[C@@H]2C1	-100*	?	-21%	3	?	0.52µM*
COc1ccc(CN(C(=O)c2ccc(-c3ccccc3)[nH]2)C(C(=O)NC(C)(C)C)c2ccncc2)cc1 (configuration not stated)	-83*	?	-14%	5	-6%	14%
CCOC(=O)Cn1nnnc1CN(Cc1ccc(OC)cc1)Cc1cc2cc(C)ccc2[nH]c1=O	12	2%	4%	1	2%	23µM*
CC(C)c1ccc(-n2nc3ccc(N)cc3n2)cc1	22	23µM*	1%	?	-9%	23µM*
CCCCOc1ccc(CN=C(N)N)cc1Cl	-74*	20%	4%	7	5%	?
O=S1(=O)CC(O)C(NCc2cccnc2)C1 (configuration not stated)	-4	2.1µM*	-4%	14	0%	5.2µM*
O=C(CSc1nnc(-c2ccccc2)c(-c2ccccc2)n1)N1CCOCC1	-15	0%[9.22 µM]	7%	2	7%	15%
Cn1c(CCCOc2ccc(Cl)cc2Cl)nnc1SCC(=O)Nc1cccc(F)c1	-16	-1%	-11%	16	-1%	?
SMILES	IL-1B inflam inh	SW480 rereplic	Vif-A3F inh	Giardia kill	Vif-A3G inh	MCF10A rerep
CN1C(C(=O)c2ccccc2)=C(OC(=O)c2ccc(Br)cc2)c2ccccc2S1(=O)=O	.	.	1%	.	2%	.
Cc1nnc2c(N3CCN(c4ccccc4F)CC3)nc3ccccc3n12	.	.	5%	.	3%	.
CCn1c(=S)[nH]c2scc(-c3cccs3)c2c1=O	46	158%	-4%	28	-15%	?
COc1ccc(/C=C/C(=O)OCC(=O)Nc2cccc(S(=O)(=O)NC3=NCCCCC3)c2)cc1	-70*	9%	1%	16	0%	17%
N/C(=N\S(=O)(=O)c1cc(C(F)(F)F)cc(C(F)(F)F)c1)c1ccncc1	16	-1%	-5%	9	-2%	1%
CCCn1c(=O)c2c(nc3n2CCCN3CCc2ccccc2)n(C)c1=O	1	-1%	0%	-9	-1%	11%
Cc1cccn2c(=O)c3cc(S(=O)(=O)c4ccc(F)cc4)c(=N)n(Cc4ccco4)c3nc12	-80*	?	12%	1	-9%	?
N#CC(C(=O)NCCc1ccccc1)c1nc2ccccc2nc1N1CCCCC1 (configuration not stated)	-3	?	-19%	-9	-14%	21µM*
COc1ccc2c(c1)c1c(c(=O)n(Cc3ccccc3)c(=O)n1Cc1cccc(Cl)c1)n2C	.	.	-21%	.	-7%	.
CCOC(=O)c1cnc2c(ccc3ccccc32)c1NCCN(C)C	-58*	16%	2%	?	7%	0%
COc1ccc(Nc2nnc(Cc3ccncc3)c3ccccc23)c(OC)c1	-57*	-12%	7%	-12	-1%	-7%
CCOc1ccc(CN(C)c2nc(-c3cccnc3)nc3ccccc23)cc1OC	-93*	13%	4%	2	-3%	?
Cc1ccc(-c2c[n+](CC(=O)N3c4ccccc4Sc4ccccc43)c3n2CCC3)cc1	-58*	1%	-3%	?	1%	1%
C[C@H](CCCC(C)(C)O)[C@H]1CC[C@H]2[C@@H]3CC=C4C[C@@H](O)CC[C@]4(C)[C@H]3CC[C@]12C	.	-6%	.	.	.	-8%
NS(=O)(=O)c1ccc(Nc2ncccc2[N+](=O)[O-])cc1	-7	3%	-12%	-91*	-1%	-1%
O=S(=O)(c1ccc(NC(=S)NCCC(c2ccccc2)c2ccccc2)cc1)N1CCOCC1	-16	?	-8%	8	-7%	5.2µM*
CN1CCCC1CCNc1ccc2oc3ccccc3c(=O)c2c1 (configuration not stated)	-79*	-24%[9.22 µM]	-6%	-10	4%	-16%
CCOC(=O)/C(=N/O)C1=NC(C)(C)Cc2cc(C)c(C)cc21	-72*	-3%	13%	2	4%	2%
